Several values for one entry are separate records, joined by “and”; a condition that tells them apart may be missing. Equal values may be shown once. Inconclusive results are not listed. A structure can be active in one record and inactive in another. Activity calls are given as the source filed them. The calls were made as follows: active = hit-call score of the fitted dose curve at least 0.9, where 1 is the maximum; inconclusive = response in the unintended direction; inactive = score below 0.9.

Broadly, the AC50 is the concentration giving half of the maximal activity seen.

Read-out in this assay: xenobiotic metabolism (CYP1A2), CYP1A2 (gene 1544)
Kind of assay: CLD_CYP1A2_24hr: CellzDirect (CLD) Gene Expression Assay for xenobiotic metabolism (CYP1A2) at 24 hours (AID 2283683). The protocol: CLD_24hr is a cell-based, multiplexed-readout assay that uses hepatocyte, a human liver primary cell, with measurements taken at 24 hours after chemical dosing in a 96-well plate.CLD_CYP1A2_24hr is one of 16 assay component(s) measured or calculated from the CLD_24hr assay. It is designed to make measurements of mRNA induction, a form of inducible reporter, as detected with chemiluminescence signals by Quantitative Nuclease Protection Assay (qNPA) technology.Data from the assay component CLD_CYP1A2_24hr was analyzed at the endpoint, CLD_CYP1A2_24hr, in the positive analysis fitting direction relative to DMSO as the negative control and baseline of activity. Using a type of inducible reporter, gain-of-signal activity can be used to understand changes in the reporter gene as they relate to the gene CYP1A2. Furthermore, this assay endpoint can be referred to as a primary readout. To generalize the intended target to other relatable targets, this assay endpoint is annotated to the cyp intended target family, where subfamily is xenobiotic metabolism.
Human hepatocyte cultures were treated daily for two consecutive days with fresh dosing solutions containing appropriate concentrations of the 320 ToxCast chemicals (chemical identities were blinded to CellzDirect and other ToxCast collaborators), vehicle control (0.2% DMSO), and positive control inducers as summarized in Table 1. Due to the large number of treatment groups and chemicals examined, the ToxCast chemicals were divided into two groups (spanning two independent cultures of hepatocytes from separate donor preparations (Hu778: ToxCast plates 1 and 2; Hu776: ToxCast plates 3 and 4). Each preparation of human hepatocyte cultures was treated with respective vehicle control, medium only control, set of six positive controls/reference chemicals for the five hepatic receptor pathways, and a subset of eight of the ToxCast chemicals (indoxacarb, pyrithiobac-sodium, norflurazon, cyhalofop-butyl, methomyl, thiram, acetochlor, and propiconazole). These replicate data, coupled with internal replicates designed within the blinded ToxCast chemical library, provided additional data to evaluate interindividual differences between hepatocyte preparations and their potential impact on chemical profiles.Cell morphology and integrity were evaluated using phase-contrast microscopy as an indicator of hepatocyte cell health (Tyson & Green, 1987). Cultures for each treatment group (i.e., media, vehicle [0.2% DMSO], positive control inducers [multiple concentrations], and the ToxCast chemicals [multiple concentrations]) were observed and cell morphology was assessed relative to vehicle control cultures at each harvest time point (0, 6, 24, or 48 h). […] Images were evaluated at the conclusion of the study to assess changes in cell integrity and account for the effects of chemical exposure on uncharacteristic changes in concentration-dependent gene expression profiles. The results from these determinations of apparent cytotoxicity were annotated (yes/no) alongside the corresponding qNPA data for reference.At the conclusion of each treatment period, hepatocyte cultures (96-well) were washed with 1 volume of HBSS, lysed by addition of 25 ul ArrayPlate lysis buffer (HTG, Tucson, AZ), and 70 ul/well of Denaturation Oil, denatured by incubation at 95C for 10 min, and frozen at approximately -70C until analysis by nuclease protection assay (qNPA) (Roberts et al., 2007). For qNPA analysis, cell lysates were thawed at 50C for approximately 30 min, qNPA probes were added, and samples were incubated at 95C for 10 min to begin the detection process by denaturing the target RNA, dissociating the duplexes and secondary structure hybridization. At the conclusion of the hybridization period, S1 nuclease reagent was added to each sample to digest all nonprotected nucleotides at 50C for 60-90 min. […]
As for `COc1nc(C)nc(NC(=O)NS(=O)(=O)c2ccccc2CCC(F)(F)F)n1`, the AC50 is 1.7 µM (active) and 11 µM (active); the compound was called inactive. On to `COc1nc(C)nc(NC(=O)NS(=O)(=O)c2ccccc2Cl)n1`, for which the compound was classed as inactive. For `O=C(Nc1ccccc1)Nc1ccnc(Cl)c1`, the AC50 is 7.19 µM (active).

With `O=C(O)c1nc(Cl)ccc1Cl`, the compound was classed as inactive and the AC50 was 9.48 µM (active). Consider `CCc1nn(C)c(C(=O)NCc2ccc(C(C)(C)C)cc2)c1Cl`, for which the result was inactive. Turning to `CCCC1COC(Cn2cncn2)(c2ccc(Cl)cc2Cl)O1` (stereo not given), the AC50 is 2.13 µM (active). As for `OC(c1ccc(Cl)cc1)(c1cncnc1)c1ccccc1Cl` (stereo not given), the compound was classed as inactive. In the case of `COc1cnc(OC)n2nc(NS(=O)(=O)c3c(OCC(F)F)cccc3C(F)(F)F)nc12`, the compound was called inactive.

As to `CCCCOC(=O)c1ccccc1C(=O)OCCCC`, the AC50 was 4.9 µM (active) and 20 µM (active). `C=CCC1=C(C)[C@@H](OC(=O)[C@@H]2[C@@H](C=C(C)C)C2(C)C)CC1=O`: the outcome was inactive. The same measure, in the same setting: with `CCCCC(CC)COC(=O)c1ccccc1C(=O)OCC(CC)CCCC` (stereo not given) the entry was “inactive”; with `C=CCC1=C(C)C(OC(=O)C2C(C=C(C)C)C2(C)C)CC1=O` (stereo not given), “inactive”.

For the compound `CNC(=S)S`, the call was inactive.

Turning to `COC(=O)c1ccccc1C(=O)OC`, the compound was called inactive. Regarding `Fc1ccc(Oc2ccnc3cc(Cl)cc(Cl)c23)cc1`, the AC50 was 2.84 µM (active). Still for that read-out and setting: with `C#CCOS(=O)OC1CCCCC1Oc1ccc(C(C)(C)C)cc1` (stereo not given) the figure was 3.11 µM (active).

On to `CCON=C(CC)C1=C(O)CC(c2c(C)cc(C)cc2C)CC1=O` (stereo not given), for which the compound was called inactive. On to `COC(=O)C(C)Oc1ccc(Oc2ccc(Cl)cc2Cl)cc1` (stereo not given), for which the call was inactive. As to `CC(C)Oc1cc(-n2nc(C(C)(C)C)oc2=O)c(Cl)cc1Cl`, the AC50 was 4.14 µM (active).

In the case of `C=CC1(C)OC(=O)N(c2cc(Cl)cc(Cl)c2)C1=O` (stereo not given), the concentration at half-maximal activity (AC50) is 2.47 µM (active). For `Cc1c(F)c(F)c(COC(=O)C2C(/C=C(\Cl)C(F)(F)F)C2(C)C)c(F)c1F` (stereo not given), the result was inactive. With `CCOC(=O)CC(SP(=S)(OC)OC)C(=O)OCC` (stereo not given), the AC50 is 8.3 µM (active). On to `COc1ccc(C(c2ccc(OC)cc2)C(Cl)(Cl)Cl)cc1`, for which the AC50 is 20 µM (active).

`CC1=C(C(=O)Nc2ccccc2)SCCO1`: the AC50 was 15.1 µM (active). In the case of `CC(C)(C)c1ccc(CSc2cnn(C(C)(C)C)c(=O)c2Cl)cc1`, the compound was called inactive.

As to `CCNc1nc(Cl)nc(NCC)n1`, the AC50 is 5.26 µM (active). Same read-out and setting: the result for `N#Cc1cc(Br)c(O)c(Br)c1` reads 33.4 µM (active); that for `CC1COC(Cn2cncn2)(c2ccc(Oc3ccc(Cl)cc3)cc2Cl)O1` (stereo not given), 0.729 µM (active); that for `COC(=O)N(OC)c1ccccc1COc1ccn(-c2ccc(Cl)cc2)n1`, 0.545 µM (active). The same measure, in the same setting: the result for `Cc1ccc(-c2c(Cl)nc(C#N)n2S(=O)(=O)N(C)C)cc1` reads 0.521 µM (active). Still for that read-out and setting: the result for `COc1nc(NC(C)C)nc(NC(C)C)n1` reads 3.61 µM (active); that for `CCOc1cc(Oc2ccc(C(F)(F)F)cc2Cl)ccc1[N+](=O)[O-]`, 5.69 µM (active); that for `CON(C)C(=O)Nc1ccc(Cl)c(Cl)c1`, 1.29 µM (active). On to `CC(C)C1(C)N=C(c2nc3ccccc3cc2C(=O)O)NC1=O` (stereo not given), for which the outcome was inactive. Take `N#CC(CCc1ccc(Cl)cc1)(Cn1cncn1)c1ccccc1` (stereo not given): the AC50 was 1.24 µM (active). The same measure, in the same setting: with `CCOP(=S)(OCC)SCn1c(=O)oc2cc(Cl)ccc21` the figure was 3.97 µM (active). Consider `CCOC(=O)C(Cl)Cc1cc(-n2nc(C)n(C(F)F)c2=O)c(F)cc1Cl` (stereo not given), for which the compound was called inactive. Regarding `Oc1ccccc1-c1ccccc1`, the half-maximal activity concentration (AC50) was 20 µM (active).

Source of the values: PubChem BioAssay (EPA / NIEHS).
